“And” between values parts separate entries of the source, which are not always exact repeats. Identical values can stand only once. A number with no mark means an inactive call. The source made the active and inactive calls. No stated cut-off is given here; in the data, active means remaining activity below about 50%; inactive means the rest.
target: Phospholipase D1 (Homo sapiens) (UniProt Q13393); test: PLD1 inhibitors in cells, Calu-1 cells, single concentration (AID 602144); conditions: cellular PLD1 activity, stronger effect = lower value;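 further: tested at 200 nM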
Sequence (Q13393 whole entry, looked up): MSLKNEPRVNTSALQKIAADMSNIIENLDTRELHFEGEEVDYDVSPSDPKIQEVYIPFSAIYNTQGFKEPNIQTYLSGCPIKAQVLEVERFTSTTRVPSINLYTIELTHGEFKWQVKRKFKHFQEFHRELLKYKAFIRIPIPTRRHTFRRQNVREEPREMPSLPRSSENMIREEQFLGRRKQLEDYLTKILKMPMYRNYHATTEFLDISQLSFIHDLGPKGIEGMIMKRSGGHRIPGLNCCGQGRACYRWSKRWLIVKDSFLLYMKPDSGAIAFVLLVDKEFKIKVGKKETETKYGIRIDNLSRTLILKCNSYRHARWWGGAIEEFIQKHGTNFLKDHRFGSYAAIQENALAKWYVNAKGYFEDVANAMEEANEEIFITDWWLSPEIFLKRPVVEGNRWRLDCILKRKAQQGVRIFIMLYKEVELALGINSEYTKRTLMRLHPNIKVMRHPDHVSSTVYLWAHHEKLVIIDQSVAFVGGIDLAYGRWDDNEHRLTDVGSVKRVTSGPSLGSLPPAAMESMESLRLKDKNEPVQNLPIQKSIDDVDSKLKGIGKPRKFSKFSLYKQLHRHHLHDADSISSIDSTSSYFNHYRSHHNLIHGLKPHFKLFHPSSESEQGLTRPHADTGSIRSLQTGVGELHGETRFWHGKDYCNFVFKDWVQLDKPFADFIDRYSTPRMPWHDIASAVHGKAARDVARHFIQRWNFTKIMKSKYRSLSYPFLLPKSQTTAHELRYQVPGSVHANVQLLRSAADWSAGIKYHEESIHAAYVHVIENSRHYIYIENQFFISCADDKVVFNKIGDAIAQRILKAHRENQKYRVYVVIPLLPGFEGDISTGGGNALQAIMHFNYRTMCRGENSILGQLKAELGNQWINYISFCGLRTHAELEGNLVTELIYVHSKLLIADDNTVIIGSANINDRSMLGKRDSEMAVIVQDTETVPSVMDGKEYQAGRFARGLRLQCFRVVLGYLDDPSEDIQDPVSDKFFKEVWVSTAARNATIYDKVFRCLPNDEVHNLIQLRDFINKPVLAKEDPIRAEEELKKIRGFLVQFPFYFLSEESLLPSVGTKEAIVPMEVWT
Sequence (Q13393 whole entry, looked up): as above

SMILES	remaining activity
O=C(NCCN1CCC2(CC1)CNc1ccccc12)c1cnc2ccccc2c1	126%
O=c1[nH]c2ccccc2n1C1CCN(CCNS(=O)(=O)c2ccc(Cl)cc2)CC1	137%
O=c1[nH]c2ccccc2n1C1CCN(CCNS(=O)(=O)c2ccccc2[N+](=O)[O-])CC1	132%
O=C(NCCN1CCN(c2ccncc2)CC1)c1ccc(Cl)cc1	121%
O=C(c1ccc(Cl)cc1)N1CCC2(CC1)C(=O)NCN2c1ccccc1	102%
O=C(NCCN1CCC(C(=O)NCc2ccc(Cl)cc2)CC1)c1ccc2ccccc2c1	99.2%
O=c1[nH]c2ccccc2n1C1CCN(CCNC(=S)Nc2ccc(Cl)c(Cl)c2)CC1	170%
Cc1ccc(C(=O)N[C@@H](C)CN2CCC(n3c(=O)[nH]c4ccc(F)cc43)CC2)cc1	27.4% (active)
C[C@@H](CN1CCC(n2c(=O)[nH]c3ccccc32)CC1)NC(=O)COc1ccccc1	28.1% (active)
CCNC(=S)NCCN1CCC(n2c(=O)[nH]c3ccccc32)CC1	144%
O=C(NCCN1CCC2(CC1)CNc1ccccc12)C1CC1c1ccccc1 (configuration not stated)	113%
O=C(c1ccc2ccccc2c1)N1CCC2(CC1)C(=O)NCN2c1ccccc1	113%
O=C(NCCN1CCC(n2c(=O)[nH]c3ccccc32)CC1)Nc1ccccc1C(F)(F)F	131%
CN(C)c1cccc2c(S(=O)(=O)NCCN3CCC(n4c(=O)[nH]c5ccccc54)CC3)cccc12	127%
O=C(NCCN1CCC(C(=O)NCC2CC2)CC1)c1ccc2ccccc2c1	106%
O=C(NCCN1CCC(n2c(=O)[nH]c3ccccc32)CC1)Nc1cccc(C(F)(F)F)c1	135%
O=C1c2ccccc2C(=O)N1CCCN1CCC(n2c(=O)[nH]c3ccccc32)CC1	76.2%
O=C(NCCN1CCC(n2c(=O)[nH]c3ccccc32)CC1)N1c2ccccc2C=Cc2ccccc21	92.3%
C[C@@H](CN1CCC(n2c(=O)[nH]c3cc(I)ccc32)CC1)NC(=O)C1CC1c1ccccc1 (some centres not stated)	19.9% (active)
O=C(NCCN1CCC(n2c(=O)[nH]c3ccccc32)CC1)Nc1cccc(F)c1	20.1% (active)
Cc1ccc(C(=O)N[C@@H](C)CN2CCC(n3c(=O)[nH]c4cc(Cl)ccc43)CC2)cc1	12.1% (active)
C[C@@H](NC(=O)NCCN1CCC(n2c(=O)[nH]c3ccccc32)CC1)c1ccccc1	131% and 118%
O=C(NCCN1CCC(n2c(=O)[nH]c3ccccc32)CC1)c1cccc2cccnc12	30.7% (active)
O=C(NCCN1CCC(n2c(=O)[nH]c3ccccc32)CC1)c1ccc2ccc3c4c2c1CC=C4CC=C3	95.6%
O=C1c2ccccc2C(=O)N1CCN1CCC(n2c(=O)[nH]c3ccccc32)CC1	112%
Nc1ccc(C(=O)NCCN2CCC(n3c(=O)[nH]c4ccccc43)CC2)cc1OC(F)(F)F	72.6%
O=C(NCCN1CCN(c2ncccn2)CC1)c1ccc2ccccc2c1	118%

Reference: PubChem BioAssay AID602144 (Vanderbilt Specialized Chemistry Center, 2011)
